Assay results from PubChem BioAssay AID1159580 (chemical genetic matrix, 2015).
“And” between values parts separate entries of the source, which are not always exact repeats. Identical values can stand only once. In all, about 5,500 compounds went through this assay and about 2,000 (36%) were called active. About 18% were inconclusive and are not listed. Rule as the data show it: active = normalized growth mostly below about 0.91 (no sharp cut-off); inconclusive = no clear call, values can overlap the other calls; inactive = mostly above about 0.92. This is one part of the list.

Assay: chemical genetic growth profiling, strain panel (AID 1159580);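 also: tested at 20 µM; growth read once vehicle control cultures reached saturation at 30 °C; 1 = growth at the plate median or of vehicle wells; lower values mean less growth of the strain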
Settings: S. cerevisiae deletion strains, growth OD

Measured: normalized growth

CC(=O)Oc1ccc(/C=C/c2cc(OC(C)=O)cc(OC(C)=O)c2)cc1
inactive: locus YAL021C, strain ccr4, stronger effect = lower value 0.979 | locus YAL026C, strain drs2, stronger effect = lower value 0.984 | locus YAL030W, strain snc1, stronger effect = lower value 0.97 | locus YBL061C, strain skt5, stronger effect = lower value 0.976 | locus YBR009C, strain hhf1, stronger effect = lower value 0.962 | locus YBR021W, strain FUR4, stronger effect = lower value 0.96 | locus YBR023C, strain chs3, stronger effect = lower value 0.975 | locus YBR171W, strain sec66, stronger effect = lower value 0.978 | locus YBR229C, strain ROT2, stronger effect = lower value 0.997 | locus YBR231C, strain swc5, stronger effect = lower value 0.986 | locus YBR279W, strain paf1, stronger effect = lower value 0.978 | locus YCL011C, strain gbp2, stronger effect = lower value 0.972 | locus YCL016C, strain dcc1, stronger effect = lower value 0.98 | locus YCL029C, strain bik1, stronger effect = lower value 1.01 | locus YCL061C, strain MRC1, stronger effect = lower value 0.953 | locus YCL069W, strain vba3, stronger effect = lower value 0.984 | locus YCR088W, strain abp1, stronger effect = lower value 0.979 | locus YDL005C, strain med2, stronger effect = lower value 0.963 | locus YDL035C, strain GPR1, stronger effect = lower value 0.984 | locus YDL040C, strain nat1, stronger effect = lower value 0.963 | locus YDL074C, strain BRE1, stronger effect = lower value 0.982 | locus YDL101C, strain DUN1, stronger effect = lower value 0.993 | locus YDL134C, strain PPH21, stronger effect = lower value 0.97 | locus YDL185W, strain tfp1, stronger effect = lower value 1.02 | locus YDL192W, strain arf1, stronger effect = lower value 0.997 | locus YDR001C, strain nth1, stronger effect = lower value 0.987 | locus YDR069C, strain doa4, stronger effect = lower value 0.966 | locus YDR101C, strain arx1, stronger effect = lower value 0.987 | locus YDR137W, strain rgp1, stronger effect = lower value 0.925 | locus YDR159W, strain sac3, stronger effect = lower value 0.951 | locus YDR162C, strain NBP2, stronger effect = lower value 0.977 | locus YDR195W, strain ref2 0.985 | locus YDR297W, strain sur2, stronger effect = lower value 0.979 | locus YDR318W, strain mcm21, stronger effect = lower value 0.986 | locus YDR334W, strain swr1, stronger effect = lower value 0.981 | locus YDR335W, strain msn5, stronger effect = lower value 0.987 | locus YDR388W, stronger effect = lower value 1 | locus YDR502C, strain sam2, stronger effect = lower value 0.999 | locus YEL003W, strain gim4, stronger effect = lower value 0.969 | locus YEL037C, strain rad23, stronger effect = lower value 0.983 | locus YEL061C, strain CIN8 (second series), stronger effect = lower value 0.99 | locus YEL061C, strain CIN8, stronger effect = lower value 0.999 | locus YER015W, strain faa2, stronger effect = lower value 0.974 | locus YER016W, strain bim1, stronger effect = lower value 0.976 | locus YER110C, stronger effect = lower value 1.01 | locus YER111C, strain swi4, stronger effect = lower value 0.976 | locus YER155C, strain BEM2 (second series), stronger effect = lower value 0.924 | locus YER155C, strain BEM2, stronger effect = lower value 1.01 | locus YER167W, strain BCK2, stronger effect = lower value 0.991 | locus YFR010W, strain ubp6, stronger effect = lower value 0.985 | locus YGL078C, strain dbp3, stronger effect = lower value 0.996 | locus YGL086W, strain mad1, stronger effect = lower value 0.994 | locus YGL167C, strain pmr1, stronger effect = lower value 0.978 | locus YGL173C, strain kem1, stronger effect = lower value 0.961 | locus YGL227W, strain vid30, stronger effect = lower value 0.982 | locus YGL240W, strain doc1, stronger effect = lower value 0.942 | locus YGL248W, strain PDE1, stronger effect = lower value 0.974 | locus YGL253W, strain hxk2, stronger effect = lower value 0.973 | locus YGR135W, strain pre9, stronger effect = lower value 0.977 | locus YGR229C, strain SMI1, stronger effect = lower value 1.01 | locus YGR252W, strain gcn5, stronger effect = lower value 0.951 | locus YHR013C, strain ard1, stronger effect = lower value 0.978 | locus YHR027C, strain rpn1, stronger effect = lower value 0.975 | locus YHR030C, strain SLT2, stronger effect = lower value 1.01 and 1.03 | locus YHR079C, strain IRE1 (second series), stronger effect = lower value 1 | locus YHR079C, strain IRE1, stronger effect = lower value 1.03 | locus YHR094C, strain hxt1, stronger effect = lower value 1 | locus YHR129C, strain ARP1, stronger effect = lower value 0.985 | locus YHR142W, strain chs7, stronger effect = lower value 0.968 | locus YHR200W, strain rpn10, stronger effect = lower value 1.01 | locus YIL066C, strain RNR3, stronger effect = lower value 0.965 | locus YIL073C, strain SPO22, stronger effect = lower value 1.04 | locus YIL125W, strain kgd1, stronger effect = lower value 1.02 | locus YIR030C, strain dcg1, stronger effect = lower value 0.99 | locus YJL092W, strain hpr5, stronger effect = lower value 0.977 | locus YJL095W, strain BCK1 (second series), stronger effect = lower value 0.983 | locus YJL095W, strain BCK1, stronger effect = lower value 0.962 and 0.998 | locus YJL115W, strain asf1, stronger effect = lower value 0.992 | locus YJL129C, strain trk1, stronger effect = lower value 0.978 | locus YJL134W, strain LCB3, stronger effect = lower value 1.01 | locus YJL154C, strain vps35, stronger effect = lower value 0.983 | locus YJL164C, strain tpk1, stronger effect = lower value 0.96 | locus YJL166W, strain qcr8, stronger effect = lower value 0.95 | locus YJL168C, strain set2, stronger effect = lower value 0.997 | locus YJL187C, strain SWE1 (second series), stronger effect = lower value 0.98 | locus YJL187C, strain SWE1, stronger effect = lower value 0.993 | locus YJR043C, strain POL32, stronger effect = lower value 0.979 | locus YJR066W, strain TOR1, stronger effect = lower value 0.972 | locus YJR075W, strain HOC1, stronger effect = lower value 0.985 | locus YKL009W, strain mrt4, stronger effect = lower value 1.04 | locus YKL068W, stronger effect = lower value 1 | locus YKL085W, strain MDH1 (second series), stronger effect = lower value 0.999 | locus YKL085W, strain MDH1, stronger effect = lower value 0.999 | locus YKL160W, strain elf1, stronger effect = lower value 0.959 | locus YKL190W, strain CNB1, stronger effect = lower value 1 | locus YKR001C, strain vps1, stronger effect = lower value 0.982 | locus YKR026C, strain gcn3, stronger effect = lower value 0.979 | locus YKR091W, strain srl3, stronger effect = lower value 0.983 | locus YLL001W, strain dnm1, stronger effect = lower value 0.966 | locus YLL026W, stronger effect = lower value 0.976 | locus YLL041C, strain sdh2, stronger effect = lower value 0.98 | locus YLR027C, strain aat2, stronger effect = lower value 0.979 | locus YLR039C, strain RIC1, stronger effect = lower value 0.928 | locus YLR058C, strain SHM2, stronger effect = lower value 0.99 | locus YLR102C, strain apc9, stronger effect = lower value 1.03 | locus YLR113W, strain HOG1, stronger effect = lower value 0.934 | locus YLR221C, strain rsa3, stronger effect = lower value 0.949 | locus YLR258W, strain gsy2, stronger effect = lower value 0.957 | locus YLR262C, strain YPT6 (second series), stronger effect = lower value 0.907 | locus YLR262C, strain YPT6, stronger effect = lower value 0.925 | locus YLR268W, strain sec22, stronger effect = lower value 0.999 | locus YLR320W, strain mms22, stronger effect = lower value 0.921 | locus YLR330W, strain CHS5, stronger effect = lower value 0.996 | locus YLR342W, strain FKS1 (second series), stronger effect = lower value 1.01 | locus YLR342W, strain FKS1, stronger effect = lower value 0.968 | locus YLR357W, strain rsc2, stronger effect = lower value 0.937 | locus YLR370C, strain arc18, stronger effect = lower value 0.981 | locus YLR371W, strain rom2, stronger effect = lower value 0.995 | locus YLR384C, strain iki3, stronger effect = lower value 0.959 | locus YLR418C, strain cdc73, stronger effect = lower value 0.889 | locus YML016C, strain PPZ1, stronger effect = lower value 0.999 | locus YML032C, strain rad52, stronger effect = lower value 1.01 | locus YML120C, strain ndi1, stronger effect = lower value 0.985 | locus YML124C, strain tub3, stronger effect = lower value 0.998 | locus YMR078C, strain ctf18, stronger effect = lower value 1.01 | locus YMR125W, strain sto1, stronger effect = lower value 0.974 | locus YMR129W, stronger effect = lower value 0.985 | locus YMR205C, strain PFK2, stronger effect = lower value 0.948 | locus YMR223W, strain ubp8, stronger effect = lower value 0.959 | locus YMR231W, strain pep5, stronger effect = lower value 0.965 | locus YMR263W, strain SAP30, stronger effect = lower value 0.988 | locus YMR307W, strain GAS1, stronger effect = lower value 1.16 | locus YNL067W, strain RPL9B, stronger effect = lower value 0.973 | locus YNL071W, strain lat1, stronger effect = lower value 0.952 | locus YNL153C, strain GIM3, stronger effect = lower value 0.989 | locus YNL183C, strain NPR1, stronger effect = lower value 0.935 | locus YNL209W, strain ssb2, stronger effect = lower value 0.984 | locus YNL233W, strain BNI4, stronger effect = lower value 0.948 | locus YNL248C, strain rpa49, stronger effect = lower value 0.961 | locus YNL250W, strain rad50, stronger effect = lower value 0.998 | locus YNL271C, strain bni1, stronger effect = lower value 1.02 | locus YNL298W, strain CLA4, stronger effect = lower value 0.989 | locus YNL307C, strain MCK1, stronger effect = lower value 0.977 | locus YNL322C, strain KRE1 (second series), stronger effect = lower value 0.964 | locus YNR049C, strain mso1, stronger effect = lower value 0.978 | locus YNR052C, strain pop2, stronger effect = lower value 0.981 | locus YOL006C, strain TOP1, stronger effect = lower value 0.883 | locus YOL012C, strain htz1 0.967 | locus YOL147C, strain pex11, stronger effect = lower value 1 | locus YOR001W, strain rrp6, stronger effect = lower value 0.96 | locus YOR061W, strain CKA2, stronger effect = lower value 1.01 | locus YOR069W, strain VPS5, stronger effect = lower value 1 | locus YOR070C, strain gyp1, stronger effect = lower value 0.959 | locus YOR080W, strain dia2, stronger effect = lower value 1.01 | locus YOR083W, strain WHI5, stronger effect = lower value 0.958 | locus YOR106W, strain vam3, stronger effect = lower value 0.988 | locus YOR136W, strain idh2, stronger effect = lower value 1.01 | locus YOR144C, strain elg1, stronger effect = lower value 1.01 | locus YOR184W, strain ser1, stronger effect = lower value 0.904 | locus YOR231W, strain MKK1, stronger effect = lower value 1 | locus YOR265W, strain rbl2, stronger effect = lower value 0.968 | locus YOR270C, strain vph1, stronger effect = lower value 0.919 | locus YOR290C, strain snf2, stronger effect = lower value 0.944 | locus YOR316C, strain cot1, stronger effect = lower value 1.02 | locus YPL051W, strain arl3, stronger effect = lower value 0.98 | locus YPL055C, strain LGE1, stronger effect = lower value 0.947 | locus YPL078C, strain atp4, stronger effect = lower value 0.963 | locus YPL106C, strain sse1, stronger effect = lower value 0.91 | locus YPL240C, strain hsp82, stronger effect = lower value 0.976 | locus YPL241C, strain CIN2, stronger effect = lower value 0.998 | locus YPL256C, strain CLN2, stronger effect = lower value 1.04 | locus YPR119W, strain clb2, stronger effect = lower value 1.01 | locus YPR141C, strain kar3, stronger effect = lower value 1.01 | locus YPR163C, strain tif3, stronger effect = lower value 0.994 | locus YPR167C, strain met16, stronger effect = lower value 1.02 | strain wtn01, stronger effect = lower value 1.01
active: locus YDR392W, strain spt3, stronger effect = lower value 0.668
